Screening data deposited in PubChem by several laboratories.
The entries come from a sample that favours hits as a whole.
NPR2 activator = GC-B (human) receptor activation | HEK293-GC-B cells, CNP EC30, cGMP TR-FRET; 0% at EC30 CNP, 100% saturating CNP | activation, % at 10 µM | 370,000 compounds, 0.11% hits | AID 1920062;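 active = activation at 10 µM reaching about 35% in either raw or pattern-adjusted values, limit read from the data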
ALR inh = blocks human ALR sulfhydryl oxidase activity; P55789; purified ALR, DTT oxidation, H2O2 HRP-luminol luminescence; inhibition, % (concentration not given with the values); 290,000 compounds, 3.8% hits;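 active = mean replicate inhibition above about 79%, with every replicate also reaching it, limit read from the data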
Target sequence (P55789 whole entry, looked up): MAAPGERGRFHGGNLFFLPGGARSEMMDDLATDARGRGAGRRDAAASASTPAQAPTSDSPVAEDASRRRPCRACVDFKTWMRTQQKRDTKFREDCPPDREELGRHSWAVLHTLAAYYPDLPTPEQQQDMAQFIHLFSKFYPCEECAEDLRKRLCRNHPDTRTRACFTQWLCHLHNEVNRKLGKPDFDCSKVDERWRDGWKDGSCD
NPR1 activator = GC-A (human) enzyme activation; P16066; 370,000 compounds, 0.14% hits; activation, % at 10 µM; HEK293 GC-A cells, cGMP TR-FRET, EC30 ANP; 0% at EC30 ANP, 100% saturating ANP; in the data active = activation above about 40%
HDAC3 inh = inhibitors of human histone deacetylase 3; recombinant HDAC3, fluorogenic peptide/trypsin coupled, fluorescence; inhibition, % at 8.3 µM; O15379; AID 2718; 320,000 compounds, 0.15% hits; in the data active = inhibition above about 26%, passing the limit was not always enough
Of the large screens only hits and unclear results are named; the others gave an inactive call.

O=C(CSc1nnc(-c2ccc(O)cc2)o1)NNC(=O)c1ccncc1	none
Cc1cccc2sc(NNC(=O)C3COc4ccccc4O3)nc12 (stereo not given)	ALR inh 100
CC1(c2cnc(Nc3ccccc3)s2)CCC(=O)O1 (stereo not given)	ALR inh 97.2
N=c1c(C(=O)NCc2ccco2)cc2c(=O)n3ccccc3nc2n1CCc1ccccc1	none
CC(=O)C1=C(O)C(=O)N(c2ccc(O)cc2)C1c1cccc(F)c1 (stereo not given)	ALR inh 82
O=C(CCOc1ccccc1)Nc1cccc([N+](=O)[O-])c1	none
CCCOc1ccc(Cc2c(O)nc(SC)[nH]c2=O)cc1	none
O=C(CSc1nnc(-c2ccco2)n1Cc1ccccc1)c1ccccc1	none
CCOC(=O)CN1CCc2c(C)nc3c(-c4ccc(OC)c(OC)c4)cnn3c21	ALR inh 84
CCOc1cc(C(=O)CCC(=O)OCC(=O)Nc2ccc(F)cc2)ccc1O	none (no result: ALR inh, HDAC3 inh)
CC1(C(=O)NS(=O)(=O)c2ccc(Br)cc2)CCN1C(=O)CCC1CCCC1 (stereo not given)	none (no result: ALR inh, HDAC3 inh)
CS(=O)(=O)N(CC(=O)N1CCN(c2ccccc2)CC1)c1cccc(Br)c1	none
Nc1ccc(Nc2ccccc2)c(Cl)c1	ALR inh 99.6
O=C1NCCCC2c3cc(O)c4ccccc4c3OC12N1CCCCC1 (stereo not given)	none
NC(=O)c1ccc[n+](CC(=O)c2ccc(F)cc2)c1	none
Cc1ccc(C)c(-c2nc3ccc(N)cc3[nH]2)c1	ALR inh 99.3
Cc1cc(NC(=O)CSc2nccn2-c2ccc(Cl)cc2)no1	ALR inh 99
O=C(c1cccc(N2CCNC2=O)c1)N1CCCC(Nc2cccc(F)c2)C1 (stereo not given)	none
Cc1cc(C)cc(OCC(=O)Nc2ccc3c(c2)C(=O)c2ccccc2C3=O)c1	none
COc1cccc(CC2(CO)CCCN(Cc3ccc(OC)c(C)c3OC)C2)c1 (stereo not given)	none (no result: ALR inh)
CCCOc1ccc(/C=C2/C(=O)ON=C2C)cc1OCC	none
O=C(Nc1ccc2c(c1)CCC2)c1cc(=O)[nH]c2ccccc12	none
O=S1(=O)CC(N2CCCCC2)CN1C1CCCCC1 (stereo not given)	none (no result: ALR inh, HDAC3 inh)
CCC(CC)C(=O)N(C)c1c(C)nc2c(OCCC3CCCCC3)cccn12	none (no result: ALR inh, HDAC3 inh)
Oc1ccccc1C=NC1=NN(c2cccc(C(F)(F)F)c2)CC1	ALR inh 78.3, HDAC3 inh inconclusive
COc1cc(/C=N/Nc2nc(=O)[nH]nc2C)ccc1O	ALR inh 99.9
CCN1/C(=C/C=C/C=C/c2sc3ccccc3[n+]2CC)Sc2ccccc21	HDAC3 inh 36 (no result: NPR2 activator, ALR inh, NPR1 activator)
O=C(CNCC1CCCCC1)Nc1ccc(N2CCCCC2)cc1	ALR inh 98 (no result: NPR2 activator, NPR1 activator)
CCCN1C(=O)c2ccccc2NC1c1ccc(OC)cc1OC (stereo not given)	none
Cc1csc(NC(=O)CSc2sc3c(O)cc(=O)[nH]c3c2C#N)n1	ALR inh 98.6
COC(=O)CCCn1cc(CN2CC(N3CCCC3)CS2(=O)=O)nn1 (stereo not given)	none (no result: ALR inh, HDAC3 inh)
COc1cccc(C(=O)C2CN(c3ccccc3)CC2c2ccc(Cl)cc2)c1 (stereo not given)	ALR inh 97.3
CN1CCN(Cc2nc3ccccc3c(=O)n2Cc2nc(-c3ccc4ccccc4c3)cs2)CC1	ALR inh 98.4
COc1ccc(CNC(=S)Nc2cc(OC)ccc2OC)cc1	NPR1 activator 40
CC1Cc2nc(SCC(=O)N3CCOCC3)n(-c3ccccc3)c(=O)c2S1 (stereo not given)	ALR inh 99 (no result: HDAC3 inh)
COC(=O)c1ccc(/C=N/Nc2nc3ccccc3[nH]2)cc1	none
Nc1nc(N)nc(-c2cc(O)ccc2O)n1	ALR inh 90.8, HDAC3 inh inconclusive
O=C(NCc1ccncc1)C1=NN(c2ccccc2)C(=O)CC1	ALR inh 94
O=c1c2c([nH]c3ccccc13)CCCC2	none
COc1ccc(-c2nc3cc(C)ccn3c2NCc2ccc3c(c2)OCO3)cc1	none
CC(=O)c1cccc(NC(=O)CSc2nc(=O)n(CCCN3CCOCC3)c3c2CCC3)c1	ALR inh 98
COc1ccccc1N=c1oc2cc(O)ccc2cc1C(=O)NCC1CCCO1 (stereo not given)	ALR inh 92.1
COc1ccc(-c2cn3c4c(sc3n2)CCCC4)cc1	ALR inh 96.2
O=C(Nc1ccc(Nc2ccccc2)cc1)N1CCOCC1	ALR inh 99.3
Nc1ccc(-c2nc3c(Cl)c(N)ccc3[nH]2)cc1	ALR inh 98.5
COC(=O)c1ccccc1-n1cccc1C(=O)NP(=O)(N1CCOCC1)N1CCOCC1	none
O=C(CNS(=O)(=O)c1ccc([N+](=O)[O-])cc1)N/N=C\c1ccc(O)cc1	ALR inh 99
O=C(O)CCCCCNc1nc(=S)[nH]c2ccccc12	ALR inh 82.3
